Results taken from PubChem BioAssay (NCATS).
Several values for one entry are separate records, joined by “and”; a condition that tells them apart may be missing. Equal entries are not always repeated. Results filed as inconclusive are left out. Where a structure was tested more than once in an assay, its records may differ in their call. Activity calls are given as the source filed them. The call rests on the fitted dose curve; in most records, active means well fitted curve in the direction sought with a large enough effect; inconclusive means small, poorly fitted or top-dose-only effect, or another doubt; inactive means no such curve, though single readings can be large; an effect the other way counts as inactive or inconclusive.

Tests used:
[1] = Identifying Small Molecule Inhibitors of Pancreatic Cancer Stem Cells (A278, Adherent) (AID 1259361); further: nearly all actives have a fitted effect of over 35% in size
In short: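 Cytotoxicity read by CellTiter-Glo luminescence after 48 h compound exposure at 37C; percent activity scaled between DMSO-treated cells and cell-free wells. Spheroid formats used cells pre-formed 14 days in stem cell media on hydrogel.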

[2] = Identifying Small Molecule Inhibitors of Pancreatic Cancer Stem Cells (Panc1, Adherent) (AID 1259362); conditions: Potency: viability; further: potency means the concentration at half of the fitted maximal effect
In short: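 Spheroids grown 14 days in stem cell media on hydrogel-coated nonadherent plates; 2D lines seeded directly. Compounds added after 4 h attachment, 48 h at 37C, 5% CO2; CellTiter-Glo luminescence normalized to DMSO (no inhibition) and no-cell wells (full inhibition).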

[3] = P-glycoprotein substrates identified in KB-3-1 adenocarcinoma cell line, qHTS therapeutic library screen (AID 1346986); further: nearly all actives have a fitted effect of over 60% in size;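 further: potency means the concentration at half of the fitted maximal effect; potency is for cytotoxicity meaning loss of cell viability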
In short: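 Cells seeded 500/well in DMEM/10% FCS; compounds pinned in dose-response; 72 h incubation; CellTiter-Glo added, 5 min, luminescence. KB-8-5-11 run ±tariquidar to test reversal of P-gp resistance.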

[4] = P-glycoprotein substrates identified in KB-8-5-11 adenocarcinoma cell line, qHTS therapeutic library screen (AID 1346987); further: nearly all actives have a fitted effect of over 65% in size; further: potency means the concentration at half of the fitted maximal effect
In short: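 KB-8-5-11, a colchicine-selected P-gp-overexpressing KB-3-1 subline, was grown without colchicine for the assay. Cells were seeded at 500 cells/well, dosed in concentration-response and incubated 72 h at 37 degree C, 5% CO2. Viability was read by CellTiter-Glo luminescence.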

[5] = NS1 protein of Zika virus - qHTS assay to identify small molecule inhibitors in human HEK 293 cells (AID 1347053); further: nearly all actives have a fitted effect of over 55% in size; further: potency means the concentration at half of the fitted maximal effect
In short: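 HEK 293 cells pretreated with compound for 1 h, then infected with ZIKV MR766 (MOI 0.5) for 24 h at 37 C. NS1 detected by TR-FRET with two anti-NS1 antibodies; normalized to uninfected (0%) and infected (100%) wells.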

Compound	IC50 (viability decrease) [1]	Potency [2]	Potency [3]	Potency [4]	Potency [5]
c1ccc2c(-c3cnn4cc(-c5ccc(N6CCNCC6)cc5)cnc34)ccnc2c1	23.5 µM (active)	20.9 µM (active)			
NC(=O)c1cnc(-c2ccc(C3(N)CCC3)cc2)c(-c2ccccc2)c1			16.4 µM (active)	inactive	
COc1cccc2c1CCCC2CCCN1CCN(C2CCCCC2)CC1 (centres undefined)	16.6 µM (active)				
NC(CO)(CO)CCc1ccc(Sc2cccc(OCc3ccccc3)c2)cc1Cl	26.4 µM (active)	inactive			9.35 µM (active)
O=c1cc(CN2CCOCC2)occ1OCCCCCSc1ccnc2cc(C(F)(F)F)ccc12		inactive		10.3 µM (active)	
COc1cc(N2CCC(N3CCN(C)CC3)CC2)ccc1Nc1ncc(Cl)c(Nc2ccccc2S(=O)(=O)C(C)C)n1	6.62 µM (active)			0.651 µM (active)	
O=c1cc(N2CCOCC2)oc2c(-c3cccc4c3sc3ccccc34)cccc12	18.7 µM (active)	23.5 µM (active)	inactive	inactive	18.7 µM (active)
O=C(Nc1cc(Cl)cc2c1[nH]c1cnccc12)c1cccnc1		inactive	inactive		inactive
CC(=O)O[C@]1(C(C)=O)CC[C@@H]2[C@@H]3C[C@H](C)C4=CC(=O)CC[C@]4(C)[C@H]3CC[C@@]21C			inactive		
COc1cc2ncnc(-n3nc(-c4ccccn4)nc3N)c2cc1OC	3.32 µM (active)	18.7 µM (active)	inactive	inactive and 10 µM (active)	inactive
CC(=O)N(C)C1(c2ccccc2)CCN(CCC[C@]2(c3ccc(Cl)c(Cl)c3)CCCN(C(=O)c3ccccc3)C2)CC1	9.35 µM (active)			10.5 µM (active) and 13 µM (active)	26.4 µM (active)
